Source: PubChem
D1 antagonist: blocks dopamine activation of the human D1 receptor. 3.2% of 360,000 active. P21728. HEK293 TREx D1 cells, calcium flux, dopamine EC80; stronger effect = lower value. activity change, negative = inhibition, % at 10 µM; in the data active means activity change below about -30%; further: on the % scale 0 is the no-effect control and ±100 the full control effect
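After overnight tetracycline induction at 30 C, force-coupled D1 HEK293 cells took up a no-wash calcium dye at room temperature. Compounds were added and monitored 180 s, and the response to EC80 dopamine was then recorded.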
D1 potentiator: enhances dopamine response at the human D1 receptor; AID 504651; 0.036% of 360,000 active; potentiation, % at 10 µM; HEK293 TREx D1 cells, calcium flux, dopamine EC20 potentiation; in the data active means potentiation above about 30%; further: 0% is about no effect
D1 agonist: agonists of human D1 dopamine receptor | HEK293 T-REx D1 cells, calcium flux, agonist mode | activation, % at 2 µM | 1% of 360,000 active | P21728 | AID 504660; in the data active means activation above about 30%; further: 0% is about no effect
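Inducible HEK293 T-REx D1 cells, force-coupled to calcium signalling, were plated at 4000 cells/well with tetracycline and held overnight at 30 C. After no-wash calcium dye loading, compound-evoked calcium rise over 180 s flagged agonists.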
DRD3 agonist: agonists of human D3 dopamine receptor; P35462; D3R DiscoveRx beta-arrestin cells, luminescence, 90 min; max activation, %; 0.58% of 410,000 active; in the data active means max activation above about 30%; further: 0% is about no effect
Target sequence (P35462 whole entry, looked up): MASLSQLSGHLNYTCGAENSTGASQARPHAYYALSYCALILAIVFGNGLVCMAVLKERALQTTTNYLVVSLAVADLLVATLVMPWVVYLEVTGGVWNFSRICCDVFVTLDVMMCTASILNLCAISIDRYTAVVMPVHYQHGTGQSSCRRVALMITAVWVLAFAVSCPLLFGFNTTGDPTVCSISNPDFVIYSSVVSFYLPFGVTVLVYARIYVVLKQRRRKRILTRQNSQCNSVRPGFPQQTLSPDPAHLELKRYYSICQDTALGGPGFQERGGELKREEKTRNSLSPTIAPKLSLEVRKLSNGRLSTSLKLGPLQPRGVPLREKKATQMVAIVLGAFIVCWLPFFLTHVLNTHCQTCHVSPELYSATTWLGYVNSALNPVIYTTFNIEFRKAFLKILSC
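Cells at 1500/well, incubated overnight, then treated with pinned compounds (dopamine as control) for 90 min at 37 degrees C. DiscoveRx reagent added for 30 - 60 minutes at room temperature; luminescence read.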
DRD3 antagonist: D3 dopamine receptor (human) antagonism; P35462; 2.5% of 360,000 active; D3R cells, DiscoveRx beta-arrestin luminescence, antagonist mode; stronger effect = lower value; max response, negative = inhibition, %; in the data active means max response below about -50%; inconclusive means no clear call, values can overlap the other calls; further: on the % scale 0 is the no-effect control and ±100 the full control effect
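Cells plated overnight at 1500 cells/well, then exposed to library compounds with dopamine controls for 90 minutes at 37 degrees C. DiscoveRx reagent added for 30–60 minutes at room temperature; luminescence read, quantitative HTS format.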
An asterisk follows results filed as active; ! = not confirmed by another sample. Most compounds without a hit are left out; they make up all but 6% or so of the library.

O=C(CCc1nc(-c2ccccc2Cl)no1)NCc1ccco1 was read as D1 antagonist -2.9, D1 potentiator 3.0, D1 agonist 0.5, DRD3 agonist 10.1 and DRD3 antagonist -4.6.
Screening CN(C)S(=O)(=O)N1CCC(Oc2cccc(C(=O)N3CCSCC3)c2)CC1 returned D1 antagonist -21.1, D1 potentiator -3.6, D1 agonist 8.0, DRD3 agonist 4.1 and DRD3 antagonist -2.7.
`Cc1ccccc1C(=O)NCC(=O)O` gave D1 antagonist -21.1, D1 potentiator -5.0, D1 agonist 1.6, DRD3 agonist 2.7 and DRD3 antagonist 25.1.
For COC(=O)c1ccc(C)cc1 the results were DRD3 agonist 1.6 and DRD3 antagonist 12.4.
Screening CCOc1ccc(CCNC(=O)c2cnc3sc(N4CCCCC4)nn3c2=O)cc1 returned D1 antagonist 2.5, D1 potentiator -5.2, D1 agonist 2.2 and DRD3 agonist 5.2.
`COc1ccccc1N1CCN(CCC(=O)Nc2cccc(Cl)c2)CC1` gave D1 antagonist 0.7, D1 potentiator -8.0, D1 agonist 5.4, DRD3 agonist -12.8 and DRD3 antagonist -124.2*.
For O=C(CC[C@H]1O[C@@H](n2cnc3c(NC(=O)c4ccccc4)ncnc32)[C@H](O)[C@@H]1O)N[C@@H](CO)c1ccccc1 the results were DRD3 agonist 19.8 and DRD3 antagonist -12.5.
CC1CCCCC1NC(=O)CCC(=O)N1CCOc2ccc(Cl)cc21 (stereo unspecified) was read as D1 antagonist -3.5, D1 potentiator 1.9, D1 agonist -0.6, DRD3 agonist -19.6 and DRD3 antagonist -53.4*.
Screening C/C(=N\Nc1ccc([N+](=O)[O-])cc1)c1cc2ccccc2o1 returned D1 antagonist -30.2*, D1 potentiator -11.8, D1 agonist 59.5*, DRD3 agonist -11.1 and DRD3 antagonist -24.7.
Cc1cc(C)n(CC(=O)Nc2ccc3c(c2)OCO3)c(=O)c1C#N was read as D1 antagonist -7.0, D1 potentiator -1.8, D1 agonist 2.1, DRD3 agonist 3.3 and DRD3 antagonist 16.8.
Cc1ccc2nc3sc(C(=O)N4CCCc5ccccc54)c(N)c3cc2c1 was read as D1 antagonist 9.4, D1 potentiator -1.1, D1 agonist 36.4*, DRD3 agonist -28.5 and DRD3 antagonist inconclusive.
Screening CC1(C(=O)NCc2ccc(Cl)c(Cl)c2)Oc2cccnc2NC1=O (stereo unspecified) returned D1 antagonist -21.7, D1 potentiator -5.8, D1 agonist 31.6*, DRD3 agonist -2.1 and DRD3 antagonist -7.7.
For COC(=O)c1ccc(Cn2c(=O)cc(C)c3c(C)nn(C)c32)cc1 the results were D1 antagonist -23.6, D1 potentiator -5.1, D1 agonist 18.4 and DRD3 agonist 36.9*.
For CC(C)(C)NC[C@H](O)COc1nsnc1N1CCOCC1 the results were D1 antagonist 2.7, D1 potentiator -4.0, D1 agonist -0.3, DRD3 agonist -42.4 and DRD3 antagonist -53.9*!.
`Cc1ccc2c(c1)c(=O)c(S(=O)(=O)c1ccc(F)cc1)cn2CC(=O)Nc1ccc2c(c1)OCO2` gave D1 antagonist 6.2, D1 potentiator -1.1, D1 agonist 4.5 and DRD3 agonist -3.6.
Screening Cc1cccc2sc(N(CCN(C)C)C(=O)c3ccc4c(c3)OCCO4)nc12 returned D1 antagonist -4.2, D1 potentiator -2.5, D1 agonist 6.5 and DRD3 agonist -19.1.
`COc1ccc2c(c1OC)C[N+]1([O-])CCc3cc4c(cc3C1C2)OCO4` (stereo unspecified) gave D1 antagonist -38.2*, D1 potentiator -2.2, D1 agonist 2.7, DRD3 agonist -38.0 and DRD3 antagonist inconclusive.
ON=C1C2CC=C(c3ccccc3)C1CCC2 (stereo unspecified) was read as DRD3 agonist 4.6 and DRD3 antagonist 2.0.
O=C(NCCCn1ccnc1)C(=O)NCC1OCCN1S(=O)(=O)c1ccc(Cl)cc1 (stereo unspecified) was read as D1 antagonist -10.8, D1 potentiator -1.2, D1 agonist -1.2, DRD3 agonist 3.1 and DRD3 antagonist 16.2.
CCOC(=O)CNC(c1ccccc1)c1cc(Br)ccc1NC(=O)c1ccc(Cl)cc1 (stereo unspecified) was read as D1 antagonist -17.1, D1 potentiator -1.4, D1 agonist -1.7 and DRD3 agonist -6.6.
Cc1cc(C)c(C(O)c2ncc(-c3ccccc3C)[nH]2)c(C)c1 (stereo unspecified) was read as DRD3 agonist -8.6 and DRD3 antagonist -55.9*.
`CCC(=O)N/N=C/c1ccc(-c2ccc([N+](=O)[O-])cc2)o1` gave D1 antagonist 0.3, D1 potentiator -0.9, D1 agonist 3.7, DRD3 agonist -2.8 and DRD3 antagonist -4.5.
COc1ccc(C2(C)NC(=O)N(CC(=O)NC3CCCC3)C2=O)cc1OC (stereo unspecified) was read as D1 antagonist 0.9, D1 potentiator -4.4, D1 agonist 2.6, DRD3 agonist -9.4 and DRD3 antagonist 1.9.
`Cc1ccc(OCC(=O)NCCCNC(=O)c2ccc(C)nc2)cc1` gave D1 antagonist 7.0, D1 potentiator 0.9, D1 agonist 0.0, DRD3 agonist -0.3 and DRD3 antagonist 6.2.
`CCCN1CCN(CCCNC(=O)c2cc3c(s2)-c2c(C)cccc2OC3)CC1` gave D1 antagonist -38.1*!, D1 potentiator -10.4, D1 agonist 5.2, DRD3 agonist -10.3 and DRD3 antagonist inconclusive.
`Cc1cccc2c1-c1sc(C(=O)N3CCN(c4ccccc4)CC3)cc1CO2` gave D1 antagonist -32.5*, D1 potentiator -3.8, D1 agonist 4.5 and DRD3 agonist -4.4.
Screening O=c1[nH]c2ccc(S(=O)(=O)N3CCN(S(=O)(=O)c4ccc5c(c4)OCCO5)CC3)cc2[nH]c1=O returned D1 antagonist -17.4, D1 potentiator -1.8 and D1 agonist 0.6.
For COc1ccc(OC)c(CCNC(=O)c2ccc(CS(=O)Cc3ccc(Cl)cc3)o2)c1 (stereo unspecified) the results were D1 antagonist 3.9, D1 potentiator 10.5, D1 agonist 3.6, DRD3 agonist -0.6 and DRD3 antagonist -15.1.
COc1ccc(-c2c3c(=O)n(C)c(=O)n(C)c3c3n2-c2ccccc2NC3c2ccco2)cc1 (stereo unspecified) was read as D1 antagonist -4.1, D1 potentiator -3.0, D1 agonist 1.2 and DRD3 agonist -21.1.
Screening Cc1cnc(C(=O)OCC(=O)Nc2ccc(Oc3ccccc3)cc2)cn1 returned D1 antagonist -41.2*, D1 potentiator 4.9, D1 agonist 9.4, DRD3 agonist 5.8 and DRD3 antagonist 54.5.
`O=C(c1cccs1)N1CCN(CCCc2ccccc2)CC1` gave D1 antagonist -5.5, D1 potentiator -2.9, D1 agonist 0.9, DRD3 agonist -6.3 and DRD3 antagonist -65.4*.
For COc1cc(C(=O)Nc2ccc(C)cc2)c(-n2cnnn2)cc1OC the results were D1 antagonist -0.2, D1 potentiator -2.5, D1 agonist 1.6, DRD3 agonist -2.9 and DRD3 antagonist -4.0.
